# In paper PMC7862700, “An all-to-all approach to the identification of sequence-specific readers for epigenetic DNA modifications on cytosine”:
# How the values were obtained:
# Assay in all cases: DAPPL (digital affinity profiling via proximity ligation, sequencing); 10 mM Tris-HCl pH 7.5, 50 mM NaCl, 1 mM DTT, 4% glycerol, room temperature, 30 min; GST-TFs on glutathione beads, 16-mer random dsDNA library, 0.1% formaldehyde crosslink after washing; high values mean tight binding
# Conditions in all cases: protein: recombinant; tags: N-terminal GST; dsDNA, one strand shown
# FLI1 = molecular target: T1, FLI1 (Homo sapiens, UniProt Q01543 1-452)
# T1 sequence: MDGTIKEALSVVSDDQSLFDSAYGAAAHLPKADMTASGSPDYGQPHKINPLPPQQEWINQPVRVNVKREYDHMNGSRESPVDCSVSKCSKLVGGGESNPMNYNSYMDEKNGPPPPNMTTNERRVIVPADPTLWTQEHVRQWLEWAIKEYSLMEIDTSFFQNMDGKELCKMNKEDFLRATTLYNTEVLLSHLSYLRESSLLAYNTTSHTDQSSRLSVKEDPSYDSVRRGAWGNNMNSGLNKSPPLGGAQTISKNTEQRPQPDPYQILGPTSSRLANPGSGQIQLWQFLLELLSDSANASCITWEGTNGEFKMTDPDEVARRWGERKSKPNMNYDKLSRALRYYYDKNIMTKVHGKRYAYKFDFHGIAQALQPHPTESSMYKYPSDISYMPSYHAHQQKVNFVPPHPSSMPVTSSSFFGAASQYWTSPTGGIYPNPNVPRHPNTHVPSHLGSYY
# Method in brief: (§1)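 Pools of DNA-barcoded human transcription factors, expressed in yeast as GST fusions on glutathione beads and combined with a tag-only sample, were incubated with 200 nmole of a 16-mer random double-stranded DNA library. Incubation took 30 min at room temperature in Tris/NaCl/DTT/glycerol buffer and was followed by washing, 0.1% formaldehyde crosslinking, proximity ligation (BsaI/T4 ligase, 1 h, 37 °C), PCR amplification and sequencing on an Illumina NextSeq500. Binding signal is the ratio of a hexamer's read frequency for a factor to its frequency for the tag-only sample.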
# ELK1 = molecular target: T2, ELK1 (Homo sapiens, UniProt P19419 1-428)
# T2 sequence: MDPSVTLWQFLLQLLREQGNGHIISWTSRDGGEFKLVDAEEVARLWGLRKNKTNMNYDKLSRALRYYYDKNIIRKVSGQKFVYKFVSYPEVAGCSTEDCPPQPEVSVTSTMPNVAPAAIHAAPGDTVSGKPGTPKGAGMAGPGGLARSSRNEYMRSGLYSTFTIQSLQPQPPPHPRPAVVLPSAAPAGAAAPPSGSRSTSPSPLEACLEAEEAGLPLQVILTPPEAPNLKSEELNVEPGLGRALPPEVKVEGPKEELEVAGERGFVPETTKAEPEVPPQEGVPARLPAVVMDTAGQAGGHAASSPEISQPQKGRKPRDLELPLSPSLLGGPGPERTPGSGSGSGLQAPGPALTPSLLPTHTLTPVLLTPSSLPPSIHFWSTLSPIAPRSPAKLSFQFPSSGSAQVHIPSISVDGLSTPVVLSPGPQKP
# Method in brief: as §1
# GABPA = molecular target: T3, GABPA (Homo sapiens, UniProt Q06546 1-454)
# T3 sequence: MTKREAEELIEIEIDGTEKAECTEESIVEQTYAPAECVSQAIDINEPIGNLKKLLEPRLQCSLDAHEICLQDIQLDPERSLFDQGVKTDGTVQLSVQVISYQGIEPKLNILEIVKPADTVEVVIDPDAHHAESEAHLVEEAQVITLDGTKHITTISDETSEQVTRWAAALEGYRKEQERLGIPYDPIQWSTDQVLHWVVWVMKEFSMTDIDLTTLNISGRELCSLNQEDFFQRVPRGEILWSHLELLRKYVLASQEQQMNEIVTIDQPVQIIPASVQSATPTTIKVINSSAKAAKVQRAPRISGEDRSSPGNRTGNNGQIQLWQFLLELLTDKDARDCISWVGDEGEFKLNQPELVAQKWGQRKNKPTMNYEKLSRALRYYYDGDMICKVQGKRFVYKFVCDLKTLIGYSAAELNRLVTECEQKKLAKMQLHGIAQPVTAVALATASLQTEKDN
# Method in brief: as §1
# ERG = molecular target: T4, ERG (Homo sapiens, UniProt P11308 1-479)
# T4 sequence: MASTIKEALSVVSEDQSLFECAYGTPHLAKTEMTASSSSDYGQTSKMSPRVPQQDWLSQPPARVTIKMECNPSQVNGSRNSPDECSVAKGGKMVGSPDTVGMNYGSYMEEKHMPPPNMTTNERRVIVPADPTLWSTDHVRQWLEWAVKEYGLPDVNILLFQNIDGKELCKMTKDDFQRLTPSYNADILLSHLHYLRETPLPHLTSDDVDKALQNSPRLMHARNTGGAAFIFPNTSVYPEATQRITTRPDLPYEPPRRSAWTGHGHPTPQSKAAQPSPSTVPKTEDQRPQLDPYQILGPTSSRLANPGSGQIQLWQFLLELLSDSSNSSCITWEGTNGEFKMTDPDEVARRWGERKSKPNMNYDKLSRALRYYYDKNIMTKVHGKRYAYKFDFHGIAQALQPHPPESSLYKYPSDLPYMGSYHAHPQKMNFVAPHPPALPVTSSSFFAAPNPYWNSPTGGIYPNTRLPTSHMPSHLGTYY
# Method in brief: as §1
# ELF1 = ELF1 (Homo sapiens, UniProt P32519 1-619)
# Method in brief: as §1
# EHF = molecular target: T5, EHF (Homo sapiens, UniProt Q9NZC4 1-300)
# T5 sequence: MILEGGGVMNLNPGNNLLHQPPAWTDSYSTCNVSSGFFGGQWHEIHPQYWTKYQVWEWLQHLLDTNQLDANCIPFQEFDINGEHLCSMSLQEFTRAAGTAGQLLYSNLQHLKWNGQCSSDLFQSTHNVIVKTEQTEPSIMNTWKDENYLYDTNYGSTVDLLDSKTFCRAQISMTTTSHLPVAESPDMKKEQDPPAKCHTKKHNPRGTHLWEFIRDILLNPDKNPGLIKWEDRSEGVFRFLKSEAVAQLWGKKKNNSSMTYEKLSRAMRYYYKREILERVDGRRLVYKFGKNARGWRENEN
# Method in brief: as §1
# SPI1 = SPI1 (Homo sapiens, UniProt P17947 1-270)
# Method in brief: as §1
# SPIB = SPIB (Homo sapiens, UniProt Q01892 1-262)
# Method in brief: as §1
# ELK3 = molecular target: T6, ELK3 (Homo sapiens, UniProt P41970 1-407)
# T6 sequence: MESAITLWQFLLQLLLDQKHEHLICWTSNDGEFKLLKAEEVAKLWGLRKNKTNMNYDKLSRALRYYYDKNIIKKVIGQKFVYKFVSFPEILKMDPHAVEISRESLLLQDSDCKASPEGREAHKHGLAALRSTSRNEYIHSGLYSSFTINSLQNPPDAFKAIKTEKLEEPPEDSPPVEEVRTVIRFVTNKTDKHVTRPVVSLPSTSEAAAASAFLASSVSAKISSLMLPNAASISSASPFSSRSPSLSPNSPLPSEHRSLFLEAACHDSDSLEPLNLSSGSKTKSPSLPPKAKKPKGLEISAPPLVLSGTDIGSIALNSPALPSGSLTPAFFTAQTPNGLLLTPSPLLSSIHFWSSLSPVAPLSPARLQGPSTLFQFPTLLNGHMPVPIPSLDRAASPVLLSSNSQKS
# Method in brief: as §1
# SPIB, sequence (Q01892 whole entry): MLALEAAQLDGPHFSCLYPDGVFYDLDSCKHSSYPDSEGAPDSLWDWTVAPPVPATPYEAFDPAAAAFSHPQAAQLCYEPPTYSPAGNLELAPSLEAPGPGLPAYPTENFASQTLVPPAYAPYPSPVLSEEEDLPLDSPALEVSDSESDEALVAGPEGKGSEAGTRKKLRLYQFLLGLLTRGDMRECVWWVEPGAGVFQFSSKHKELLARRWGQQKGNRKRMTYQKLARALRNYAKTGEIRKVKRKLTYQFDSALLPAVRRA
# ELF1, sequence (P32519 whole entry): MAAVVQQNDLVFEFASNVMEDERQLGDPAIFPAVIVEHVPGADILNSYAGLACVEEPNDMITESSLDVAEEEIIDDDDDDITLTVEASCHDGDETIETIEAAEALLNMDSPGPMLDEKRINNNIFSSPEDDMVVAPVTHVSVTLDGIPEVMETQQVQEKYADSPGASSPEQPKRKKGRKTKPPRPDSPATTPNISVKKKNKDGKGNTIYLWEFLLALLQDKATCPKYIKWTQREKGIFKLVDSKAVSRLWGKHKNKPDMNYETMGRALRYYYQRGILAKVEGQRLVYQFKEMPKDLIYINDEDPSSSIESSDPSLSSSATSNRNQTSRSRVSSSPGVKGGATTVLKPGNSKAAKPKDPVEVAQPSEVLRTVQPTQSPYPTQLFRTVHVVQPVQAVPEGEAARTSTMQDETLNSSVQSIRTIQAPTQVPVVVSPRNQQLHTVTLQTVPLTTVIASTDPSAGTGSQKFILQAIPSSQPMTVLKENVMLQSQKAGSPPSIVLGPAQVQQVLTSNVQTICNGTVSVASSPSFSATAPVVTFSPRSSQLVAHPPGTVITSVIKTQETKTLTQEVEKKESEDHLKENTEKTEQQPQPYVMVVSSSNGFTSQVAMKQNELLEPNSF
sequence,measurement,setting,value
CTACCT,binding signal,FLI1,"1.37 fold enrichment (6-mer frequency, TF over GST control)"
same,binding signal,ELK1,"1.46 fold enrichment (6-mer frequency, TF over GST control)"
same,binding signal,GABPA,"1.35 fold enrichment (6-mer frequency, TF over GST control)"
same,binding signal,ERG,"1.43 fold enrichment (6-mer frequency, TF over GST control)"
same,binding signal,ELF1,"1.35 fold enrichment (6-mer frequency, TF over GST control)"
same,binding signal,EHF,"1.46 fold enrichment (6-mer frequency, TF over GST control)"
same,binding signal,SPI1,"1.45 fold enrichment (6-mer frequency, TF over GST control)"
same,binding signal,SPIB,"1.4 fold enrichment (6-mer frequency, TF over GST control)"
same,binding signal,ELK3,"1.44 fold enrichment (6-mer frequency, TF over GST control)"
